The values that follow come from PubChem BioAssay (EPA / NIEHS).

The nature of test [1]: ACEA_ER_80hr: ACEA Biosciences xCELLigence Real-Time Cell Analysis on Estrogen Receptor Agonism for Proliferation (AID 2282667; active means hit-call score of the fitted dose curve at least 0.9, where 1 is the maximum). To be noted: T47D proliferation, impedance (xCELLigence), 80 h. The method in brief: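 T-47D cells monitored by electrical impedance (xCELLigence) with compound present throughout; 80 h timepoint, positive-direction fitting versus DMSO. Eight-point 1:4 dilutions from 100 uM final, duplicate plates.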

Test [2] can be described thus: APR_HepG2_CellCycleArrest_24hr: Apredica 24-hour HepG2 Assay for Cell Cycle Arrest (AID 2282905).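 Further: cell cycle arrest scored as ratio of 2N to 4N nuclear DNA content.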 The note with it: imaging, actives raise or lower the signal. The method in brief: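 Readout: Hoechst 33342 nuclear DNA content by high-content fluorescent imaging, six images/well, 20x. Human HepG2 liver cells, 24 hr compound exposure, 0.39–200 uM, final DMSO 0.5% v/v. Gain or loss fitted relative to DMSO baseline.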

Test [3] can be described thus: APR_HepG2_NuclearSize_24hr: Apredica 24-hour HepG2 Assay for Nuclear Size (AID 2282907). To be noted: high-content imaging, actives raise or lower the signal. The method in brief:
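Read-out: nuclear diameter from Hoechst 33342 (2 ug/mL) imaging of fixed HepG2 cells, 20x, six fields/well. Compounds ran at 0.39–200 uM for 24 hr, 0.5% DMSO final. Gain or loss was fitted bidirectionally relative to the DMSO baseline.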

Test [4] in a line: APR_HepG2_CellLoss_24hr: Apredica 24-hour HepG2 Assay for Cell Loss (AID 2282908).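 On AC50: fit in both directions so a hit may be cell loss or gain.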 To be noted: high-content imaging. The method in brief:
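Read-out: Hoechst 33342-stained nuclei counted by automated fluorescence imaging after formaldehyde fixation and Triton permeabilization. Ten concentrations, 0.39 to 200 uM, duplicate wells, 0.5% DMSO final. Gain or loss of signal fitted relative to DMSO baseline.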

The nature of test [5]: APR_HepG2_MicrotubuleCSK_24hr: Apredica 24-hour HepG2 Assay for Microtubule CSK Stabilty (AID 2282909). The note with it: HepG2 microtubule cytoskeleton imaging, actives raise or lower the signal. The method in brief: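 Read-out: alpha-tubulin immunofluorescence intensity by automated high-content imaging of fixed HepG2 cells after 24 h compound treatment. Ten concentrations, 0.39 to 200 uM, in duplicate; DMSO 0.5% v/v. Taxol positive control; DMSO-normalized bidirectional curve fitting.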

Test [6] in a line: APR_HepG2_MitoticArrest_24hr: Apredica 24-hour HepG2 Assay for Mitotic Arrest (AID 2282910). To be noted: high-content imaging, actives raise or lower the signal. The method in brief:
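HepG2, 24 hr dosing, 0.39–200 uM, 0.5% DMSO final. Formaldehyde-fixed, Triton-permeabilised, anti-phospho-histone H3 plus Hoechst. ArrayScan imaging at 20x; bidirectional fit vs DMSO baseline.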

The nature of test [7]: APR_HepG2_MitoMembPot_24hr: Apredica 24-hour HepG2 Assay for Mitochondrial Membrane Potential (AID 2282911). The note with it: imaging, actives raise or lower the signal. The method in brief: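 HepG2 cells exposed 24 h to 0.39–200 uM compounds in duplicate, 0.5% v/v DMSO final. MitoTracker Red CMXRos 250 nM loaded 30 min before formaldehyde fixation; high-content imaging at 20x, bidirectional fit versus DMSO.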

Test [8] in a line: APR_HepG2_MitoMass_24hr: Apredica 24-hour HepG2 Assay for Mitochondrial Mass (AID 2282912). To be noted: high-content imaging, actives raise or lower the signal. The method in brief: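 HepG2, 24 hr dosing, 10 concentrations 0.39–200 uM in duplicate, DMSO 0.5% final. MitoTracker Red CMXRos 250 nM, 30 min pre-fix; 3.7% formaldehyde fix. Imaging-based fluorescence intensity; gain/loss fit vs DMSO baseline.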

Test [9] in a line: APR_HepG2_p53Act_24hr: Apredica 24-hour HepG2 Assay for p53 Activation (AID 2282913).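 Further: p53 protein immunofluorescence averaged per cell in HepG2 with Hoechst nuclei.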 The note with it: high-content imaging, actives raise or lower the signal. The method in brief: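 HepG2 cells exposed 24 h to compounds at 0.39–200 uM in duplicate, 0.5% v/v DMSO final; fixed, permeabilized, stained with anti-p53 antibody and Hoechst 33342; fluorescence imaging; bidirectional curve fit versus DMSO.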

Test [10] is described as follows: APR_HepG2_CellCycleArrest_72hr: Apredica 72-hour HepG2 Assay for Cell Cycle Arrest (AID 2282914). The note with it: high-content imaging, actives raise or lower the signal. The method in brief:
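HepG2 cells exposed 72 h in duplicate to 0.39–200 uM compound, 0.5% DMSO final. Formaldehyde-fixed, Hoechst 33342-stained nuclei imaged at 20x, six fields per well; DNA content per valid cell quantified by cell-cycle image analysis, bidirectional fit versus DMSO.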

A short description of test [11]: APR_HepG2_CellLoss_72hr: Apredica 72-hour HepG2 Assay for Cell Loss (AID 2282915). The note with it: high-content imaging. The method in brief:
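HepG2 cells exposed 72 h to compound at 0.39–200 uM (10 concentrations, duplicate) in 0.5% DMSO. Fixed with 3.7% formaldehyde and Hoechst 33342-stained. Imaged at 20x; nuclear count gives cell number, fitted bidirectionally versus DMSO.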

Test [12] is described as follows: APR_HepG2_P-H2AX_72hr: Apredica 72-hour HepG2 Assay for H2AX Phosphorylation (AID 2282916).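 Further: phospho-histone H2A.x immunostain intensity per cell marking DNA damage.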 To be noted: imaging, actives raise or lower the signal. The method in brief: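 Readout: phospho-H2A.x immunofluorescence (FITC secondary) plus Hoechst nuclear stain, high-content imaging at 20x, six fields/well. HepG2, 72 hr compound exposure, 0.39–200 uM, final DMSO 0.5% v/v. Gain or loss fitted relative to DMSO baseline.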

Test [13] in a line: APR_HepG2_MitoMembPot_72hr: Apredica 72-hour HepG2 Assay for Mitochondrial Membrane Potential (AID 2282917). The note with it: imaging, actives raise or lower the signal. The method in brief:
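HepG2 cells dosed 72 hr with compound at 0.39–200 uM in duplicate, 0.5% v/v DMSO final. Mitochondria stained with 250 nM MitoTracker Red CMXRos for 30 min before formaldehyde fixation, imaged by high-content fluorescence; bidirectional fit versus DMSO.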

The nature of test [14]: APR_HepG2_MitoticArrest_72hr: Apredica 72-hour HepG2 Assay for Mitotic Arrest (AID 2282918). To be noted: high-content imaging, actives raise or lower the signal. The method in brief: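 HepG2 cells treated 72 h at 0.39–200 uM, 0.5% DMSO final; formaldehyde-fixed, stained with Hoechst 33342 and phospho-histone H3 antibody, imaged by high-content fluorescence; bidirectional fit versus DMSO.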

The nature of test [15]: APR_HepG2_MicrotubuleCSK_72hr: Apredica 72-hour HepG2 Assay for Microtubule CSK Stabilty (AID 2282919). The note with it: HepG2 microtubule cytoskeleton, high-content imaging, actives raise or lower the signal. The method in brief: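 HepG2, 72 hr cmpd exposure, 0.39–200 uM (10 pts, duplicate), 0.5% DMSO. 3.7% formaldehyde fix, 0.5% Triton perm, anti-alpha-tubulin/Cy5 plus Hoechst. HCS fluorescence intensity; bidirectional fit vs DMSO baseline; taxol as positive control.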

Test [16] is described as follows: APR_HepG2_P-H2AX_24hr: Apredica 24-hour HepG2 Assay for H2AX Phosphorylation (AID 2282920). The note with it: high-content imaging, actives raise or lower the signal. The method in brief:
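HepG2 cells dosed 24 h at 0.39–200 uM (10 points, duplicate, 0.5% DMSO final). Formaldehyde-fixed and permeabilized, then immunostained for phospho-H2A.x with Hoechst. Fluorescence quantified by high-content imaging, fitted bidirectionally versus DMSO.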

The nature of test [17]: APR_HepG2_StressKinase_72hr: Apredica 72-hour HepG2 Assay for Stress Kinase (AID 2282921). The note with it: HepG2 stress kinase (phospho-c-Jun) imaging, actives raise or lower the signal. The method in brief: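 Phospho-c-Jun immunofluorescence measured by high-content imaging at 20x, six fields per well; bidirectional curve fitting against DMSO as baseline. Dosing: 0.39–200 uM, 72 h, 0.5% DMSO final.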

Test [18] can be described thus: APR_HepG2_p53Act_72hr: Apredica 72-hour HepG2 Assay for p53 Activation (AID 2282923).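 Further: average cellular p53 protein immunofluorescence intensity in HepG2 cells.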 The note with it: high-content imaging, actives raise or lower the signal. The method in brief: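 Readout: p53 immunofluorescence quantified by automated high-content imaging at 20x, six fields per well, nuclei located via Hoechst. Dosing ran 72 hr over ten concentrations from 0.39 to 200 uM; bidirectional curve fitting against DMSO baseline.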

Test [19] can be described thus: APR_HepG2_MitoMass_72hr: Apredica 72-hour HepG2 Assay for Mitochondrial Mass (AID 2282924).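 Further: MitoTracker Red CMXRos stain intensity per cell imaged as mitochondrial mass.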 The note with it: high-content imaging, actives raise or lower the signal. The method in brief:
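Read-out: MitoTracker Red fluorescence intensity from automated imaging (20x, six fields per well) in human HepG2 liver cells. Dosing ran 72 hr, 0.39–200 uM, 0.5% DMSO; bidirectional curve fitting versus DMSO baseline.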

Where “and” joins values, the source holds several entries; their conditions need not be identical. Identical values can stand only once. Inconclusive results are not listed. Calls of active or inactive are those of the source. How the source made its calls, unless noted: active means hit-call score of the fitted dose curve at least 0.9, where 1 is the maximum; inactive means score below 0.9.

As to `Cc1cc(CCN2CCN(c3nsc4ccccc34)CC2)cc2c1NC(=O)CC2(C)C`, the call in test [1], in [2], in [3], in [5], in test [7] and in test [10] was inactive. The result in test [13] and in test [17] was inactive. Further, the half-maximal activity concentration (AC50) in test [4] is 28.6 µM (active); in [6], 15.7 µM (active); in test [8] it was 22.2 µM (active); in test [9], 18.2 µM (active); in test [11], 30.9 µM (active); in test [12], 11.2 µM (active). The AC50 in test [14] is 39.7 µM (active); in test [15], 37.6 µM (active); in test [16] it was 22 µM (active); in [18], 33.8 µM (active); in [19], 29 µM (active).

On to `O=c1c(-c2ccc(O)cc2)coc2cc(O)ccc12`, for which the AC50 in test [1] was 330 nM (active) and 318 nM (active) and 427 nM (active). The compound was classed as inactive in test [2], in [3], in [4], in test [5], in test [6] and in test [7]. Besides, the call in test [8], in [9], in test [10], in [11], in test [12] and in [13] was inactive. In addition, the compound was called inactive in test [14], in test [15], in [16], in test [17], in test [18] and in test [19].

Consider `CN(C)C=O`, for which the compound was classed as inactive in test [1], in [2], in [3], in test [4], in test [5] and in test [6]. Also, the call in test [7], in [8], in test [9], in test [10], in test [11] and in test [12] was inactive. The compound was called inactive in test [13], in test [14], in test [15], in [16], in test [17] and in test [18]. Moreover, the call in [19] was inactive.

With `COCC(C)O` (centres undefined), the compound was called inactive in test [1], in [2], in [3], in test [4], in [5] and in test [6]. Also, the compound was called inactive in test [8], in test [9], in [10], in [11], in [12] and in test [13]. The result in [14], in test [15], in [16], in test [17], in [18] and in [19] was inactive. Also, the AC50 in test [7] is 0.0477 µM (active).

On to `COc1ccc([N+](=O)[O-])cc1N`, for which the compound was classed as inactive in [1], in test [2], in test [3], in [4], in [5] and in test [6]. Moreover, the call in [7], in test [8], in test [9], in test [10], in [11] and in test [12] was inactive. In addition, the compound was classed as inactive in [13], in test [14], in test [15], in test [16], in test [17] and in test [18]. Also, in test [19], the result was inactive.

`CC1=C(/C=C/C(C)=C/C=C/C(C)=C/C(=O)O)C(C)(C)CCC1`: the AC50 was 1.33 nM (active) in [1]; 114 µM (active) in test [3]; 103 µM (active) in test [4]; 109 µM (active) in [6]; 83.2 µM (active) in [7]; 92.6 µM (active) in [8]. Also, the AC50 in [11] is 62 µM (active); in [16], 86.8 µM (active); in test [19], 79.9 µM (active). In addition, the call in test [2], in test [5], in test [9], in [10], in [12] and in [13] was inactive. Moreover, the result in test [14], in test [15], in test [17] and in [18] was inactive.

The AC50 is the concentration at which the activity in the assay is half-maximal.
